Experiment [1] in a line: compound effects on lung adenocarcinoma cell viability – A549, calcein-AM fluorescence, 48 h, basal, profiling panel (AID 1162). Note: test concentration not given here. The following applies: higher = more signal.
A short description of experiment [2]: compound effects on differentiated 3T3-L1 adipocyte viability – cell-based, 3T3-L1 adipocytes, calcein-AM fluorescence, 48 h, basal, profiling panel (AID 1163). Note: test concentration not given here. The following applies: 3T3-L1 adipocytes viability, higher = more signal.
Experiment [3] can be described thus: compound effects on hepatocellular carcinoma cell viability – HepG2, calcein-AM fluorescence, 48 h, basal, profiling panel (AID 1164). Note: test concentration not given here. The following applies: higher = more signal.
Experiment [4] can be described thus: compound effects on multiple myeloma cell viability – MM1S, calcein-AM fluorescence, 48 h, basal, profiling panel (AID 1165). Note: test concentration not given here. The conditions noted are these: higher = more signal.
Experiment [5] in a line: calcein-AM signal in unstimulated myeloma cells – cell-based, calcein-AM fluorescence, 48 h, PK04 Diversity Set, profiling panel (AID 1166).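 Note: cells grown under basal conditions without added stimulus; test concentration not given here.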 The conditions noted are these: RPMI8226 myeloma viability, higher = more signal.
Experiment [6] is described as follows: JC-1 mitochondrial signal, unstimulated HepG2 cells – cell-based, JC-1 fluorescence, 24 h, 100 nL compound, profiling panel (AID 1167). Note: test concentration not given here. The conditions noted are these: HepG2 mitochondrial potential, higher = more signal.
Experiment [7] in a line: JC-1 mitochondrial signal, unstimulated adipocytes – cell-based, JC-1 fluorescence, 3T3-L1 adipocytes, 24 h, 100 nL compound, profiling panel (AID 1168). Note: test concentration not given here. The following applies: JC-1 mitochondrial fluorescence, higher = more signal, called active from +8 up or from −8 down.
The nature of experiment [8]: JC-1 mitochondrial signal, unstimulated myeloma cells – cell-based, JC-1 fluorescence, RPMI8226, 24 h, 100 nL compound, profiling panel (AID 1169). Note: test concentration not given here. The following applies: JC-1 mitochondrial potential fluorescence, higher = more signal.
Experiment [9] in a line: JC-1 mitochondrial signal, unstimulated MM1S myeloma – cell-based, JC-1 fluorescence, 24 h, 100 nL compound, profiling panel (AID 1170). Note: test concentration not given here. The conditions noted are these: MM1S mitochondrial potential, higher = more signal.
The nature of experiment [10]: resazurin metabolic signal in A549 cells – cell-based, resazurin fluorescence, 24 h, PK04 Diversity Set, profiling panel (AID 1171). Note: test concentration not given here. The following applies: A549 viability, higher = more signal, called active from +8 up or from −8 down. For orientation: Alamar Blue is a resazurin reagent that responds to reducing activity.
Experiment [11] in a line: resazurin metabolic signal in HepG2 cells – cell-based, resazurin fluorescence, 24 h, PK04 Diversity Set, profiling panel (AID 1172). Note: test concentration not given here. The conditions noted are these: HepG2 viability, higher = more signal.
A short description of experiment [12]: budding yeast growth changes without added modifier – OD600, strain BY4716, 24 h, basal condition, primary screen (AID 1173). The conditions noted are these: S. cerevisiae BY4716 growth, OD600, 24 h; higher = more signal, called active from +8 up or from −8 down.
Experiment [13] is described as follows: viability profiling in MM1S myeloma cells – cell-based, resazurin fluorescence, basal, 24 h, PK04 Diversity Set, profiling panel (AID 1174). Note: test concentration not given here. The conditions noted are these: higher = more signal, called active from +8 up or from −8 down.
Experiment [14] concerns the target Dihydroorotate dehydrogenase (quinone), mitochondrial (Plasmodium falciparum (isolate 3D7)) (UniProt Q08210). In words: inhibition of P. falciparum DHODH – biochemical, C-terminal His tag, absorbance 600 nm, primary screen (AID 1175).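 Note: recombinant parasite enzyme with a five histidine tag at its C terminus; test concentration not given here.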 The following applies: PfDHODH enzyme, DCIP absorbance 600 nm; higher = more signal, called active from +8 up or from −8 down.
Experiment [15] in a line: inhibition of PAO1 biofilm formation – strain PAO1, LB-PBS medium, absorbance 600 nm, primary screen (AID 1176). Note: test concentration not given here. The following applies: P. aeruginosa PAO1 growth/biofilm, A600, 12 h; higher = more signal.
Experiment [16] in a line: growth modulation of vineyard yeast isolate – strain RM11-1a, OD600, basal, 24 h, primary screen (AID 1177).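 Note: cultures grown under basal conditions with no added stressor; test concentration not given here.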 The following applies: S. cerevisiae RM11-1a growth, OD600, 24 h; higher = more signal, called active from +8 up or from −8 down.
A short description of experiment [17]: growth of efflux-deficient E. coli DRC39 – strain DRC39, OD650, 24 h, E. coli filamentation inducers, primary screen (AID 1178).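 Note: growth measured as culture turbidity by optical density at 650 nm; test concentration not given here.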 The conditions noted are these: E. coli DRC39 acrAB, higher = more signal, called active from +8 up or from −8 down.
Experiment [18] in a line: growth of efflux-deficient E. coli DRC39 – strain DRC39, OD650, 48 h, E. coli filamentation inducers, primary screen (AID 1179).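 Note: screen aims at cell division blockers that make cells filament.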 The following applies: E. coli DRC39 delta-acrAB growth, higher = more signal, called active from +8 up or from −8 down.
Experiment [19] in a line: viability profiling in RPMI8226 myeloma cells – cell-based, resazurin fluorescence, basal, 24 h, PK04 Diversity Set, profiling panel (AID 1180).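 Note: RPMI8826 multiple myeloma cell line at 5000 cells per well; test concentration not given here.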 The conditions noted are these: higher = more signal.
Experiment [20] addresses E3 ubiquitin-protein ligase XIAP (Homo sapiens) (UniProt P98170). The experiment in a line: small molecules binding XIAP protein – biophysical, small-molecule microarray, fluorescence 635 nm, primary screen (AID 1181).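 Note: score merges 667 nm emission and signal to noise over triplicate slides.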 The following applies: higher = more signal.

SMILES strings stand for the structures. Active and inactive are the calls of the source. Unless noted, the rule behind the calls is not given here.

Chain of Dihydroorotate dehydrogenase (quinone), mitochondrial (Plasmodium falciparum (isolate 3D7)) (Q08210 whole entry, looked up): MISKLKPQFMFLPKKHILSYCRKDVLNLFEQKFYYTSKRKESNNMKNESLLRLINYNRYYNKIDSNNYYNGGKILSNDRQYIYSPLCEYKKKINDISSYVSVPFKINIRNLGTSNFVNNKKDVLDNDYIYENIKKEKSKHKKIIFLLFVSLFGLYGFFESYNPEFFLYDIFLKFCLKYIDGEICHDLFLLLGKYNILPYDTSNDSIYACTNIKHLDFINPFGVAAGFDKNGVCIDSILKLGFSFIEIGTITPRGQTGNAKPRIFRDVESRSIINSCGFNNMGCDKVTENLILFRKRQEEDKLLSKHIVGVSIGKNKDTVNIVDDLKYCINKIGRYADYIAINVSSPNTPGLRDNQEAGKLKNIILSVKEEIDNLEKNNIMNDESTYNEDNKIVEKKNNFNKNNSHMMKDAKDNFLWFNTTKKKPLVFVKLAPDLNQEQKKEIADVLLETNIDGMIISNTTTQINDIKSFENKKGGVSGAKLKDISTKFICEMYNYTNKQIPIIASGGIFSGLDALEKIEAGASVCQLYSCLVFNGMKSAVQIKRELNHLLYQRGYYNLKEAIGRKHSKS
Chain of E3 ubiquitin-protein ligase XIAP (Homo sapiens) (P98170 whole entry, looked up): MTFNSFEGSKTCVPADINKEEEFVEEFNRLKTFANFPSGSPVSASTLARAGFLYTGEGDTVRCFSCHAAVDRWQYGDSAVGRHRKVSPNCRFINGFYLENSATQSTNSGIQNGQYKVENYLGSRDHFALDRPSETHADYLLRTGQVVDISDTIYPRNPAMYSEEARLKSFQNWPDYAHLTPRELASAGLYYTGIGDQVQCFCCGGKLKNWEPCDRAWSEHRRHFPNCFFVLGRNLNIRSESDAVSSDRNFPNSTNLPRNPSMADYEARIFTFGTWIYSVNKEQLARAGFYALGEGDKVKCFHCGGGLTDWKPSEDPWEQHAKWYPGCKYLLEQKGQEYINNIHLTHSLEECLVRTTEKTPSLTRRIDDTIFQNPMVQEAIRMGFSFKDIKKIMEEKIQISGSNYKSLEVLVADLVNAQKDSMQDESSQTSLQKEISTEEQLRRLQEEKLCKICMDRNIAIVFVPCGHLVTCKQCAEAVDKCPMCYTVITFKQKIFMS

With `CCOC(=O)C1=CC[C@@H](c2ccccc2)N(S(=O)(=O)c2ccc(C)cc2)[C@H]1C(=O)OCC`, the z-score in [1] was -0.613; in experiment [2] it was -0.467; in experiment [3] it was -0.111; in experiment [4], 0.884; in [5], 0.0651; in experiment [6] it was 3. Moreover, the z-score was 0.252 (inactive) in experiment [7]; -0.619 in experiment [8]; -1.24 in [9]; 0.706 (inactive) in [10]; -0.0229 in experiment [11]; 1.45 (inactive) in [12]. Further, the z-score in experiment [13] was -0.424 (inactive); in [15] it was -0.0196 (inactive); in [16], 0.482 (inactive); in [17], -0.0018 (inactive); in [18], 0.237 (inactive); in experiment [19], -0.904. Further, the values for the composite z-score in experiment [14] and in experiment [20] were -0.103 (inactive) and -0.052, respectively.
Turning to `COCCOC(=O)N1C(=O)[C@@]2(c3cc(C#CCC(C(=O)OC)C(=O)OC)ccc31)[C@H](c1ccccc1OCCO)N1[C@H](c3ccccc3)[C@H](c3ccccc3)OC(=O)[C@H]1[C@@H]2C(=O)N1CCc2cc(OC)c(OC)cc2C1`, the z-score in experiment [1] is 0.178; in [2], 1.76; in [3], -0.821; in experiment [4], -0.906; in experiment [5], -0.756; in [6] it was -0.0323. The z-score in experiment [7] is 2.21 (inactive); in experiment [8] it was -0.833; in [9], -0.702; in experiment [10], 1.34 (inactive); in experiment [11], 1.68; in [12] it was 0.983 (inactive). The z-score in experiment [13] was 1.58 (inactive); in experiment [15] it was 1.45 (inactive); in experiment [16], 1.16 (inactive); in experiment [17], 0.252 (inactive); in experiment [18], -0.441 (inactive); in experiment [19], 1.78. In addition, the composite z-score is -0.857 (inactive) in experiment [14] and 0.314 in experiment [20].
In the case of `[N-]=[N+]=NCc1ccccc1C[C@@]1(C(=O)N2CCOCC2)N=C(c2ccc(OCCCO)cc2)O[C@@H]1c1ccccc1CN=[N+]=[N-]`, the z-score in [1] was 0.052; in [2], -0.19; in [3], 1.29; in experiment [4], -0.757; in experiment [5], -2.91; in experiment [6] it was 0.883. Further, the z-score in [7] is 0.612 (inactive); in experiment [8], -0.997; in experiment [9], -1.15; in experiment [10], -1.46 (inactive); in experiment [11], -0.638; in [12], 0.418 (inactive). In addition, the z-score in experiment [13] was -2.22 (inactive); in experiment [15], 2.03 (inactive); in experiment [16], 1.19 (inactive); in [17] it was 0.296 (inactive); in experiment [18] it was 1.06 (inactive); in [19] it was -1.46. The figures for the composite z-score in experiment [14] and in experiment [20] were -0.346 (inactive) and -0.138, respectively.
As to `C=C(CCCC)/C(=C/C[C@H](OC(C)=O)c1ccc(CO)o1)c1cnc2ccccc2c1`, the z-score in [1] was 0.0278; in experiment [2], -0.229; in experiment [3], 0.311; in experiment [4], -2.01; in experiment [5], -0.889; in experiment [6], -1.04. Besides, the z-score in experiment [7] was -0.779 (inactive); in experiment [8], -0.143; in experiment [9], -0.238; in experiment [10], 0.398 (inactive); in [11], -0.0826; in [12], -0.143 (inactive). Further, the z-score in experiment [13] was -0.735 (inactive); in experiment [15] it was 1.58 (inactive); in [16], 1.66 (inactive); in experiment [17], 0.18 (inactive); in experiment [18] it was 0.284 (inactive); in experiment [19] it was 0.137. For the same molecule, the composite z-score in experiment [14] is -6.03 (inactive); in [20], 0.0426.
With `COCCOC(=O)N1C(=O)[C@@]2(c3cc(C#CCC(C(=O)OC)C(=O)OC)ccc31)[C@H](C(=O)N1CCCCCCC1)[C@H]1C(=O)O[C@H](c3ccccc3)[C@H](c3ccccc3)N1[C@@H]2c1ccc(OCCO)cc1`, the z-score is 0.855 in experiment [1]; 1.27 in experiment [2]; 1.19 in experiment [3]; -0.38 in experiment [4]; 0.185 in experiment [5]; 0.322 in [6]. The z-score in experiment [7] is -5 (inactive); in experiment [8], -0.812; in experiment [9], -1.41; in [10] it was 1.33 (inactive); in experiment [11], 2.14; in experiment [12] it was 0.905 (inactive). For the same molecule, the z-score is 0.281 (inactive) in experiment [13]; 1.3 (inactive) in experiment [15]; 2.41 (inactive) in experiment [16]; 0.027 (inactive) in experiment [17]; 0.271 (inactive) in [18]; 0.437 in [19]. Besides, the composite z-score in experiment [14] was -0.352 (inactive); in experiment [20], 0.611.
